Measurements published in PubChem BioAssay (NCI).
This is part of a sample that, as a whole, favours compounds with a hit. Of some 83,000 tested, about 20% had one in any assay.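 How to read the values: 0–100, growth inhibition (40 = 60% inhibited); 0, no net growth; -100 to 0, cell death (-40 = 40% of starting cells died; -100 = all dead).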 Active and inactive are the calls of the source. Rule for the calls: active = growth percent below 10; inactive = the rest.

Each compound was assayed on NCI-H23 lung (assay: NCI-60 one-dose screen, 48 h (100 = growth as untreated, 0 = no growth, -100 = all killed)). Settings: 10 µM unless noted.

Compound	growth
O=[N+]([O-])c1cc(/C=N/Nc2nc(N/N=C/c3ccc(Cl)c([N+](=O)[O-])c3)nc(N3CCCCC3)n2)ccc1Cl	81.8% (inactive)
C#Cc1nc(C(C)=O)cs1	102% (inactive)
O=C1[C@H]2Cc3c([nH]c4ccccc34)[C@@H](c3c(Cl)cccc3Cl)N2C(=O)CN1C1CCN(CC2CCCCC2)CC1	94.5% (inactive)
O=C1Nc2ccccc2/C1=C/c1ccc(COCC2CO2)n1-c1ccc(O)cc1 (stereo not drawn)	100% (inactive)
CCOc1ccc(NC2=C(Cl)C(=O)c3nc(C)ccc3C2=O)cc1	-61% (active)
O=S(=O)(NCCCNc1nccc(-c2[nH]c(-c3ccccc3)nc2-c2ccc(Cl)c(O)c2)n1)c1cccc(F)c1	65.5% (inactive)
CN1CCN(Cc2ccc(NC(=O)c3cncc(C#Cc4cnc5ccc(OCC6(C)COC6)nn45)c3)cc2C(F)(F)F)CC1	-76.2% (active)
COc1cc2c(cc1OC)C(Sc1ccc(F)cc1)c1c(nc(N)c(C#N)c1N)O2 (stereo not drawn)	-83.1% (active)
Cc1nc(-c2ccccc2O)ccc1C(=O)N=Nc1c(O)[nH]c2ccc(Br)cc12	96.2% (inactive)
COc1cc(-c2nnc(SCc3ccc(O)c4ncccc34)n2-c2ccccc2)cc(OC)c1OC	9.25% (active)
NS(=O)(=O)c1ccc(-n2cc(CN3CCCCC3)nn2)cc1	107% (inactive)
COc1cc(/C=C2\C(=O)Nc3ccccc32)ccc1OCc1ccc(Cl)cc1	93.3% (inactive)
Cc1ccc(-c2nnc(SCc3ccc(O)c4ncccc34)o2)cc1	27.9% (inactive)
COc1ccccc1NCc1cccn1Cc1ccc(F)cc1	96.6% (inactive)
CCN1CCN(Cc2ccc(C(=O)Nc3ccc(C)c(Oc4ccc(-c5[nH]nc6ncnc(N)c56)cc4)c3)cc2C(F)(F)F)CC1	93.2% (inactive)
CCOC(=O)c1c(NC(=O)c2ccccc2C(F)(F)F)sc2c1CCC(=O)C2	23.3% (inactive)
CN1CCN(c2ccc(/C=N/n3cnc4oc(-c5ccccc5)cc4c3=N)cc2)CC1	93.6% (inactive)
Cn1ccnc1C(=O)/C=C/c1ccc(CNC(=O)c2ccc(S(F)(F)(F)(F)F)cc2)cc1	3.4% (active)
COc1ccc(NC2=C(Cl)C(=O)c3nc(C)ccc3C2=O)cc1OC	59% (inactive)

Compound	growth
CCc1nn2c(C)cc(C)nc2c1Cc1ccc(/C=C/CN2CCN(CCOCCOCCN3CCN(C/C=C/c4ccc(Cc5c(CC)nn6c(C)cc(C)nc56)cc4)CC3)CC2)cc1	26.2% (inactive)
COc1c(N2CC3CCCNC3C2)c(F)cc2c(=O)c(C(=O)N/N=C/c3c[nH]c4ccccc34)cn(C3CC3)c12 (stereo not drawn)	102% (inactive)
CC(=O)c1nnn(-c2c(C(=O)n3nc(C)cc3C)sc(=S)n2-c2ccccc2)c1C	106% (inactive)
CCCCc1nc(/C=N/Nc2nc(Nc3ccccc3)nc(Nc3ccc(S(N)(=O)=O)cc3)n2)c(Cl)[nH]1	101% (inactive)
O=C(CNc1nc(-c2cccc([N+](=O)[O-])c2)cs1)Nc1cccc(Cl)c1	96% (inactive)
O=C(CSc1nnc(-c2ccc(Cl)cc2)n1-c1ccccc1)Nc1ccc(Br)cc1	35.9% (inactive)
Cn1ccnc1C(=O)/C=C/c1ccc(NC(=O)c2c(F)c(F)c(F)c(F)c2F)cc1	97.6% (inactive)
CNC(=O)c1cc(N2CCc3cc(NC(=O)Nc4ccc(Cl)c(C(F)(F)F)c4)ccc32)ccn1	56.1% (inactive)
COc1c(N2CC3CCCNC3C2)c(F)cc2c(=O)c(C(=O)N/N=C/c3ccccc3)cn(C3CC3)c12 (stereo not drawn)	90.7% (inactive)
C[C@H](CCC(=O)NCc1ccc(C(=O)Nc2ccccc2N)cc1)[C@H]1CC[C@H]2[C@@H]3[C@@H](O)C[C@@H]4C[C@H](O)CC[C@]4(C)[C@H]3CC[C@]12C	66.7% (inactive)
COc1c(N2CC3CCCNC3C2)c(F)cc2c(=O)c(C(=O)N/N=C/c3ccc4c(c3)OCO4)cn(C3CC3)c12 (stereo not drawn)	81.8% (inactive)
O=S(=O)(NCCCNc1nccc(-n2cnc3ccccc32)n1)c1ccc(C(F)(F)F)cc1	91.3% (inactive)
C=CCn1c(SCC(=O)Nc2ccc(C(=O)/C=C/c3cc(OC)c(OC)c(OC)c3)cc2)nnc1-c1c[nH]c2ccccc12	-11% (active)
Brc1ccccc1/C=N/Nc1nc(N/N=C/c2ccccc2Br)nc(N2CCOCC2)n1	105% (inactive)
COc1ccc(-c2cc(-c3ccc(Cl)cc3)c(C#N)c(=O)n2Cc2ccc(C(=O)O)cc2)cc1	85.9% (inactive)
CS(=O)(=O)Nc1cc(-c2ccc3ncc(C#N)c(NCc4cccc(F)c4)c3c2)cnc1Cl	-1.85% (active)
COc1ccc(NC(=O)Nc2ccc3c(ccn3C(=O)c3cccc(F)c3)c2)cc1	72.5% (inactive)
O=C(CNc1nc(-c2cccc([N+](=O)[O-])c2)cs1)Nc1cccc([N+](=O)[O-])c1	-29.7% (active)
O=C(/C=C/c1ccc(F)cc1)c1ccc(O)cc1	95.6% (inactive)
